Source: PubChem BioAssay (National Center for Advancing Translational Sciences (NCATS))
Rows were chosen to be rich in hits. Some 5.1% of all compounds tested hit in one or more screens of this group.
Tau fibril FP – inhibitors of human tau fibril formation | P10636 | K18 P301L tau heparin fibrillization, Alexa594 FP, 6 h | Potency, µM (doses to about 57.7 µM), for the others: top-dose activity, negative = inhibition, most hits filed as inhibitors | 280,000 compounds, 0.39% hits | AID 1468; further: potency means the concentration at half of the fitted maximal effect; nearly all actives have a fitted effect of over 55% in size
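Heparin (20 uM) drove fibril formation of recombinant tau K18 P301L, 15 uM unlabeled with 0.24 uM Alexa 594 label, for 6 hr at 37 C in 100 mM sodium acetate pH 7. Fluorescence polarization (555/632 nm) read 1 hr after 30 uM ThT.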
PNC inhibitor – perinucleolar compartment assembly inhibition; 140,000 compounds, 3.1% hits; activity change (PNC), negative = inhibition, % at 10 µM; PC3M PTB-GFP, PNC prevalence imaging, 16 h; stronger effect = lower value;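 active means readout at or below -70, meaning at least 70% loss of cells showing the perinucleolar compartment, a nuclear body marking cancer cells; inconclusive means readout between -30 and a set limit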;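 further: plate controls were DMSO wells for no effect and camptothecin positive control wells for full effect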
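Read-out is percentage of cells bearing a perinucleolar compartment, from automated 20x imaging of fixed, Hoechst-stained PC3M PTB-GFP cells. Cells were seeded 4 h, then exposed 16 h to compound (23 nl of library stock) in duplicate plates.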
Tau fluor cs – counter-screen for tau fibril formation inhibitors; tau K18 P301L Alexa594 fluorescence, heparin fibrillization; Potency, µM (series often up to 57.7 µM), inactives show at the highest dose activity change, negative = decrease; 280,000 compounds, 0.93% hits; further: potency means the concentration at half of the fitted maximal effect; nearly all actives have a fitted effect of over 55% in size
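Human K18 P301L tau (15 uM unlabeled plus 0.24 uM Alexa 594-labeled, final) in 100 mM sodium acetate pH 7 was mixed with compound and 20 uM heparin and incubated 6 hr at 37 C.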
Tau fibril ThT – tau fibrillization inhibition (ThT binding); P10636; recombinant tau K18 P301L (four-repeat tau fragment), heparin-induced fibrillization, ThT fluorescence; Potency, µM (series often up to 57.4 µM), for the others: at the top dose activity, negative = inhibition, most hits filed as inhibitors; 270,000 compounds, 2.1% hits; further: potency means the concentration at half of the fitted maximal effect; nearly all actives have a fitted effect of over 55% in size
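Tau K18 P301L fragment (15 uM unlabeled plus 0.24 uM Alexa 594-labeled) in 100 mM sodium acetate pH 7 with compound, fibrillization induced by 20 uM heparin for 6 hr at 37 C. Thioflavin T (30 uM) added, fluorescence read after 1 hr (ex 450, em 510 nm).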
JMJD2E inh – inhibitors of human JMJD2E histone demethylase; Potency, µM (titrated, usually from 57.1 µM), for inactives: at the highest dose activity change, negative = inhibition, most hits filed as inhibitors; B2RXH2; JMJD2E catalytic domain, FDH-coupled NADH fluorescence (FDH is formaldehyde dehydrogenase); 230,000 compounds, 1.6% hits; active means well fitted inhibition curve with a large enough effect, not every such curve was filed as active; inconclusive means small, poorly fitted or top-dose-only effect, or another doubt; inactive means no such curve, though single readings can be large or run the other way;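 further: potency means the concentration at half of the fitted maximal effect; 0% = wells with enzyme and -100% = buffer wells without enzyme; nearly all actives have a fitted effect of over 50% in size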
Target sequence (B2RXH2 1-337 limits assumed): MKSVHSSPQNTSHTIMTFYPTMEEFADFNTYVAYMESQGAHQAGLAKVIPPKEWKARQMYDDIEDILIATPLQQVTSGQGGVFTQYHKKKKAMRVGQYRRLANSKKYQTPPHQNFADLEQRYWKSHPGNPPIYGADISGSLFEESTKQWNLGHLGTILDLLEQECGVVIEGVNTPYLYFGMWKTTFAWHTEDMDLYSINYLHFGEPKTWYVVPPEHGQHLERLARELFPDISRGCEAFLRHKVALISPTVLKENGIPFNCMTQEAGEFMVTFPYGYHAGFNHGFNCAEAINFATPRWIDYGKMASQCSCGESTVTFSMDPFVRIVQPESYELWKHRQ
NPSR antag – antagonists of human neuropeptide S receptor cAMP signaling | CHO-NPSR cells, cAMP TR-FRET, antagonist mode | Potency, µM (series often up to 38.3 µM), for the others: at the highest dose activity change, negative = inhibition, hits mostly inhibitors | 220,000 compounds, 1% hits | AID 1461; further: potency means the concentration at half of the fitted maximal effect; nearly all actives have a fitted effect of over 50% in size
Target sequence (Q6W5P4 whole entry, looked up): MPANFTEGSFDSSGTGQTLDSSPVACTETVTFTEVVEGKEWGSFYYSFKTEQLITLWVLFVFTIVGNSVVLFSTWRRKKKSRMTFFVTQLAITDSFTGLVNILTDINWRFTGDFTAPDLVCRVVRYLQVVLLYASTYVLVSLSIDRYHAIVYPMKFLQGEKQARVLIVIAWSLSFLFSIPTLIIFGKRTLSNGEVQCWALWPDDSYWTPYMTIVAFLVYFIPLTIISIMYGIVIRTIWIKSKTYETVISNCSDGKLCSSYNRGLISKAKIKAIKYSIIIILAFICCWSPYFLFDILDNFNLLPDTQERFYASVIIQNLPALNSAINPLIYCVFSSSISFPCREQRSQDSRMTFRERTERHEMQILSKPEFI
An asterisk follows results filed as active; u = inconclusive; x = no result shown; [ ] = remark or other dose. Unless noted, the call rests on the fitted dose curve; in most records, active means well fitted curve in the direction sought with a large enough effect; inconclusive means small, poorly fitted or top-dose-only effect, or another doubt; inactive means no such curve, though single readings can be large; an effect the other way counts as inactive or inconclusive. Unless noted, on the % scale 0 is the no-effect control and ±100 the full control effect.

SMILES | Tau fibril FP | PNC inhibitor | Tau fluor cs | Tau fibril ThT | JMJD2E inh | NPSR antag
O=C(Nc1cccc(C(F)(F)F)c1)c1ccc2nc(-c3ccco3)c(-c3ccco3)nc2c1 | u | 18.9 | 15.8µM*[quencher] | 14.1µM* | 14.1µM* | 3.0%[46.1 µM]
C/C(=N/Nc1ccc(C(=O)O)cc1)c1ccc(O)c(O)c1O | u | 35.0 | -22.2% | 11.2µM* | 8.91µM* | 18.7%
O=C(Nc1sc2c(c1C(=O)NCc1ccco1)CCCC2)c1cc(=O)c2cc(Cl)ccc2o1 | -1.3% | x | -13.2% | u | x | x
Cc1sc2c3ccsc3ccc2[n+]1C | 20µM* | x | -21.5% | 25.1µM* | 25.1µM* | 28.5%
CCOC(=O)Cc1csc(NC(=O)c2sc3nc4cc(C)ccc4cc3c2N)n1 | 14.2% | -23.5 | u | 2.51µM* | 1.7% | -23.8%
CC1=CC(=Nc2c(C)n(C)n(-c3ccccc3)c2=O)C=CC1=O | 10µM* | x | u | 3.16µM* | 1.78µM* | -58.6%
O=C(Nc1ccc(Cl)c(C(F)(F)F)c1)C(Cc1ccccc1)NS(=O)(=O)c1ccc(Br)s1 (stereo not given) | u | x | 8.2% | 5.4% | x | x
CCOc1ccc(-c2cc3nc(C4CCN(C(=O)OC(C)(C)C)CC4)c(C(=O)Nc4cccc(Cl)c4C)cn3n2)cc1 | -11.6% | x | -17.9% | -17.3% | x | x
O=C(COc1ccccc1Cl)Nc1cnn(Cc2ccccc2)c1 | 11.1% | -94.0* | -21.3% | -21.3% | -1.9% | -16.8%[46.1 µM]
Cc1ccc2nc(-c3c[nH]c4ccccc34)c(Nc3ccccc3)n2c1 | 1.6% | x | u | -6.7% | x | x
O=C(Cn1c(=O)nc(-c2ccccc2)c2cc(Cl)ccc21)NCc1ccccc1 | -9.3% | x | 10.7% | 10.0% | x | x
Nc1ccc(S(=O)(=O)c2cccc(N)c2)cc1 | 5.9% | 4.5 | -3.2% | -12.5% | -8.6% | -4.6%[46.1 µM]
CCCNC(=O)C(=O)NCC(c1ccc2c(c1)OCO2)N1CCOCC1 (stereo not given) | 0.3% | x | -3.9% | 0.5% | x | x
CCn1nnnc1SCC(=O)Nc1nc2ccc(OC)cc2s1 | 6.0% | -100.0* | -7.0% | u | -7.6% | 1.9%[46.1 µM]
CNC(=O)c1c(NC(=O)c2nc3ccccc3s2)sc2c1CCC2 | 11.6% | u | u | 7.08µM* | -19.6% | u
CCCCC1=CC2=C(c3ccco3)C(=O)C(C)(OC(=O)c3ccc(OC)cc3)C(=O)C2=CN1Cc1ccc2c(c1)OCO2 (stereo not given) | -11.3%[11.6 µM] | x | -5.1%[11.6 µM] | u | 1.0%[11.4 µM] | -15.3%
CCCCS(=O)CC(COC)OC(=O)c1ccccc1 (stereo not given) | -5.1% | x | 2.1% | 0.1% | 7.3% | 13.8%
CCc1c(C)sc(NC(=O)c2cc(-c3ccc(OC)cc3)on2)c1C#N | -16.4% | x | -9.4% | -12.3% | x | x
CC(C)(C)NC(=O)CSc1nncn1NCc1c(Cl)cccc1Cl | u | -100.0* | -5.2% | -3.7% | -0.2% | -9.5%[46.1 µM]
Cc1ccc(CSc2nnc(-c3ccc(S(=O)(=O)N4CCCC4)cc3)o2)cc1 | -4.8% | -91.5* | -5.7% | -5.9% | 7.7% | -19.7%[46.1 µM]
CCc1cccc(NC(=O)CCS(=O)(=O)c2ccc(C)cc2)c1 | u | x | -13.5% | -3.6% | x | x
CCOC(=O)c1ccc(N2C(=O)c3n[nH]c(-c4ccco4)c3C2c2ccccc2OC)cc1 (stereo not given) | u | x | u | -5.5% | x | x
Cc1cccc(Cn2c(COc3ccccc3)nc3ccccc32)c1 | 7.5% | x | -12.4% | -16.3% | x | x
CCC1CN(C(=O)Nc2ccc(C)c(F)c2)c2ccccc2S1 (stereo not given) | u | x | -1.1% | -1.4% | x | x
COc1ccc(OC)c(-c2csc(NC(=O)CSc3ccc(Br)cc3)n2)c1 | u | u | u | -5.8% | -0.6% | -26.3%
SMILES | Tau fibril FP | PNC inhibitor | Tau fluor cs | Tau fibril ThT | JMJD2E inh | NPSR antag
COCCOC(=O)c1[nH]c2c(c1C)C(=O)CC(c1ccc(F)cc1)C2 (stereo not given) | -11.8% | u | -1.0% | -3.2% | -4.8% | 3.4%[46.1 µM]
Cc1ccc(NC(=O)/C(=C\c2ccc([N+](=O)[O-])cc2)NC(=O)c2ccccc2)cc1 | 7.8% | -4.7 | -21.9% | -13.1% | -0.9% | -8.8%[46.1 µM]
O=C(CCCCn1c(=O)c2ccccc2n(Cc2ccc(Cl)cc2)c1=O)NCc1ccccc1Cl | 9.3% | x | -2.0% | 1.7% | x | x
Cc1ccc(CN2C(=O)CCC2C(=O)NCC2CCCO2)cc1 (stereo not given) | -3.9% | u | 0.5% | -5.1% | -0.7% | -1.5%[46.1 µM]
CCOC(=O)c1nn(-c2ccc(Cl)cc2)c2nnc(Cc3ccc(C)cc3)c(=O)n12 | -3.3% | -109.0* | -0.2% | 2.2% | -4.0% | -33.1%
Cc1ccc(CS(=O)(=O)c2ncc(Cl)c(C(=O)Nc3nc4ccc(C)cc4s3)n2)cc1 | -17.4% | x | u | 22.4µM* | x | x
CCOC(=O)c1ccccc1NC(=O)Cn1c(=O)n(Cc2nc(-c3ccccc3)no2)c(=O)c2ccccc21 | u | x | -19.6% | 1.3% | x | x
Cc1ccc(N2CC(C(=O)NCc3nnnn3-c3ccc(C)c(C)c3)CC2=O)cc1C (stereo not given) | -0.5% | x | -13.0% | -8.4% | x | x
CC(=C1C(=O)c2ccccc2C1=O)N1CCN(C/C=C/c2ccccc2)CC1 | -2.5% | 43.0 | -29.0% | 22.4µM* | -3.8% | -5.5%[46.1 µM]
CCS(=O)(=O)N1CCC(C(=O)N2CCc3ccccc3C2)CC1 | u | -4.7 | 15.8µM*[quencher] | u | -2.0% | -16.7%[46.1 µM]
CCOC(=O)c1c(C)n(-c2ccc(C)cc2)c2ccc(OCC(O)CNCC3CCCO3)cc12 (stereo not given) | 16.2% | x | -8.5% | u | 28.2µM* | u
Cc1ccc(Nc2nc(-c3ccccc3)nc3ccccc23)cc1 | 17.8µM* | x | 10µM*[quencher] | u | x | x
C=CCOc1c(Br)cc(/C=N/O)cc1OCC | 2.7% | -108.6* | -1.1% | -0.8% | -8.6% | -5.2%
COc1ccc2nc3oc(C(=O)N4CCCCC4)cc3cc2c1 | -0.8% | -100.0* | -7.6% | -14.2% | u | -2.8%[46.1 µM]
Cc1cc(C)n2cc(CSCc3ccccc3)nc2n1 | -12.8% | -88.6* | 3.2% | 7.6% | 2.0% | -17.1%[46.1 µM]
CCC1=C(c2ccc(C)cc2)S(=O)(=O)N=C1N1CCC(C(=O)NCCc2ccc(Cl)cc2)CC1 | 1.7% | x | -20.7% | -11.1% | x | x
Cc1[nH]nc(Nc2ccc(Br)cc2)c1[N+](=O)[O-] | -2.0% | x | -28.1% | 6.31µM* | -13.4% | -9.1%
COc1cccc(C(=O)/C(C#N)=N/Nc2cccc(-c3ccnc(C)n3)c2)c1 | -2.4% | x | u | 5.01µM* | -1.4% | 59.7%[7.67 µM]
Cc1ccc(C(=O)/C=C/c2c[nH]c3ccccc23)cc1 | -14.4% | 10.5 | 14.1µM*[quencher] | u | u | -26.9%[46.1 µM]
Cc1ccc2nc(-c3cccc(NC(=O)c4cccc5ccccc45)c3)oc2c1 | u | x | -29.0% | -5.0% | x | x
Cc1cc(C)cc(NC(=O)CCCn2c3ccccc3c(=O)c3ccccc32)c1 | -7.9% | x | u | u | x | x
CCOc1ccc(C2CC(=O)Nc3nc(SCc4ccccc4C)[nH]c(=O)c32)cc1OC (stereo not given) | -1.1% | x | -0.6% | 5.3% | x | x
Cc1nc(-c2ccc(NS(C)(=O)=O)cc2)cs1 | -3.9% | -80.5* | -1.2% | -8.2% | 6.1% | -0.9%[46.1 µM]
